The campaign covered roughly 5,500 compounds. About 2,000 (36%) were called active. Not shown: some 18% with an inconclusive outcome. Cut-off read from the data, not from the text of the source: active = normalized growth mostly below about 0.91 (no sharp cut-off); inconclusive = no clear call, values can overlap the other calls; inactive = mostly above about 0.92. The list shows a part of the results.
Assay: chemical genetic growth profiling, strain panel (AID 1159580);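 note: tested at 20 µM; growth read once vehicle control cultures reached saturation at 30 °C; 1 = growth at the plate median or of vehicle wells; lower values mean less growth of the strain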
Details: growth OD
[1] = S. cerevisiae deletion strains, locus YAL013W, strain DEP1, stronger effect = lower value
[2] = S. cerevisiae deletion strains, locus YBR229C, strain ROT2, stronger effect = lower value
[3] = S. cerevisiae deletion strains, locus YDL101C, strain DUN1, stronger effect = lower value
[4] = S. cerevisiae deletion strains, locus YDL134C, strain PPH21, stronger effect = lower value
[5] = S. cerevisiae deletion strains, locus YDR150W, strain NUM1, stronger effect = lower value
[6] = S. cerevisiae deletion strains, locus YEL061C, strain CIN8, stronger effect = lower value
[7] = S. cerevisiae deletion strains, locus YGR078C, strain PAC10, stronger effect = lower value
[8] = S. cerevisiae deletion strains, locus YHR030C, strain SLT2, stronger effect = lower value
[9] = S. cerevisiae deletion strains, locus YHR087W, strain rtc3, stronger effect = lower value
[10] = S. cerevisiae deletion strains, locus YJL187C, strain SWE1, stronger effect = lower value
[11] = S. cerevisiae deletion strains, locus YJR043C, strain POL32, stronger effect = lower value
[12] = S. cerevisiae deletion strains, locus YJR075W, strain HOC1, stronger effect = lower value
[13] = S. cerevisiae deletion strains, locus YLR039C, strain RIC1, stronger effect = lower value
[14] = S. cerevisiae deletion strains, locus YLR058C, strain SHM2 (second series), stronger effect = lower value
[15] = S. cerevisiae deletion strains, locus YLR085C, strain ARP6, stronger effect = lower value
[16] = S. cerevisiae deletion strains, locus YLR262C, strain YPT6, stronger effect = lower value
[17] = S. cerevisiae deletion strains, locus YML094W, strain GIM5, stronger effect = lower value
[18] = S. cerevisiae deletion strains, locus YMR219W, strain ESC1, stronger effect = lower value
[19] = S. cerevisiae deletion strains, locus YMR263W, strain SAP30, stronger effect = lower value
[20] = S. cerevisiae deletion strains, locus YNL128W, strain TEP1, stronger effect = lower value
[21] = S. cerevisiae deletion strains, locus YNL153C, strain GIM3, stronger effect = lower value
[22] = S. cerevisiae deletion strains, locus YNL298W, strain CLA4 (second series), stronger effect = lower value
[23] = S. cerevisiae deletion strains, locus YNL322C, strain KRE1, stronger effect = lower value
[24] = S. cerevisiae deletion strains, locus YNR030W, strain Alg12, stronger effect = lower value
[25] = S. cerevisiae deletion strains, locus YPL055C, strain LGE1, stronger effect = lower value
[26] = S. cerevisiae deletion strains, locus YPL241C, strain CIN2, stronger effect = lower value
[27] = S. cerevisiae deletion strains, locus YPR135W, strain CTF4, stronger effect = lower value
[28] = S. cerevisiae deletion strains, locus YGR229C, strain SMI1, stronger effect = lower value
[29] = S. cerevisiae deletion strains, locus YKL190W, strain CNB1, stronger effect = lower value
[30] = S. cerevisiae strains, strain wild type, stronger effect = lower value
[31] = S. cerevisiae deletion strains, locus YMR307W, strain GAS1, stronger effect = lower value

Measured: normalized growth

NC(=S)N/N=C\c1ccc(F)c(Cl)c1
active: [1] 0.921 | [6] 0.804 | [8] 0.605 | [15] 0.198 | [17] 0.759 | [22] 0.661 | [24] 0.811
inactive: [2] 0.995 | [3] 0.972 | [4] 0.992 | [5] 1 | [7] 0.988 | [9] 1.04 | [10] 0.981 | [11] 0.996 | [12] 1.04 | [13] 0.966 | [14] 0.996 | [16] 1.06 | [18] 0.999 | [19] 0.919 | [20] 0.944 | [21] 0.961 | [23] 1.04 | [25] 0.849 | [26] 0.889 | [27] 0.655

Clc1ccc(N2CC3CCC(C2)N3)nn1
inactive: [1] 1.04 | S. cerevisiae deletion strains, locus YAL040C, strain CLN3, stronger effect = lower value 1.01 | S. cerevisiae deletion strains, locus YCL061C, strain MRC1 (second series), stronger effect = lower value 1.01 | [5] 1 | S. cerevisiae deletion strains, locus YDR363W, strain ESC2, stronger effect = lower value 1.01 | S. cerevisiae deletion strains, locus YER002W, strain NOP16, stronger effect = lower value 1 | [28] 1.03 | [21] 1.01 | S. cerevisiae deletion strains, locus YNL175C, strain NOP13, stronger effect = lower value 0.995 | S. cerevisiae deletion strains, locus YNL197C, strain WHI3, stronger effect = lower value 1 | S. cerevisiae deletion strains, locus YNL224C, strain SQS1, stronger effect = lower value 1 | [23] 1.04 | S. cerevisiae deletion strains, locus YOR083W, strain WHI5 (second series), stronger effect = lower value 0.959

NC(=S)N/N=C\c1cccs1
active: [12] 0.829 | [15] 0.562 | [18] 0.873 | [21] 0.898 | [24] 0.737
inactive: [1] 0.984 | [2] 0.96 | [3] 0.979 | [5] 0.962 | [6] 0.945 | [7] 0.98 | [28] 1.01 | [8] 0.992 | [9] 1.02 | [11] 0.973 | [29] 1 | [13] 1.11 | [14] 1 | [16] 1.08 | [17] 0.92 | [19] 0.997 | [20] 1 | [22] 0.955 | [23] 1.02 | [25] 0.915 | [26] 1.06 | [27] 1.02 | [30] 1

NC(=S)N/N=C\c1ccccc1
active: [6] 0.902 | [15] 0.301 | [31] 0.579 | [22] 0.836
inactive: [1] 0.991 | [2] 1.02 | [3] 0.987 | [5] 0.963 | [7] 1.02 | [8] 0.823 | [9] 1.06 | [11] 1 | [12] 1.04 | [29] 0.973 | [13] 1.13 | [14] 1.01 | [16] 1.08 | [17] 0.872 | [18] 1 | [19] 0.982 | [21] 0.971 | [23] 1.03 | [24] 0.925 | [25] 0.872 | [26] 0.983 | [27] 0.886 | [30] 0.974

O=C(N/N=C\c1cccs1)c1ccccc1CO
inactive: [1] 0.998 | [2] 1.01 | [3] 0.997 | [4] 1 | [5] 1 | [6] 0.994 | [7] 0.994 | [28] 1 | [8] 1 | [9] 1 | [10] 0.989 | [11] 0.999 | [12] 0.995 | [13] 0.999 | [14] 1.01 | [15] 0.996 | [16] 1.04 | [17] 0.986 | [18] 1 | [19] 0.997 | [31] 1 | [20] 1.01 | [21] 0.99 | [22] 1 | [23] 0.996 | [24] 1.01 | S. cerevisiae deletion strains, locus YOL006C, strain TOP1, stronger effect = lower value 0.994 | [25] 1.01 | [26] 0.992 | [27] 1.04

CCOC(=O)N/N=C\c1cccs1
inactive: [1] 0.995 | [2] 1 | [3] 0.982 | [5] 0.996 | [6] 1 | [7] 1 | [8] 1.05 | [9] 0.992 | [11] 0.984 | [12] 0.972 | [29] 1.01 | [13] 1.07 | [14] 1.02 | [15] 1.01 | [16] 1.05 | [17] 0.996 | [18] 1 | [19] 0.997 | [31] 1.02 | [20] 1 | [21] 0.996 | [22] 1.03 | [23] 1.01 | [24] 1 | [25] 1.01 | [26] 0.993 | [27] 0.948 | [30] 1.01

Source: PubChem BioAssay AID1159580 (chemical genetic matrix, 2015)
